Holding throughout (design): scale not given: direction of the effect not stated beside the values
The target in assay [1] is Protein translocase subunit SecA (Escherichia coli (strain K12)) (UniProt P10408). In words: Assay to Identify E. coli SecA ATPase Inhibitors. The class given is functional. To be noted: 30 µM.
Assay [2] addresses T1, Ubiquitin-activating enzyme e1, putative (Leishmania donovani (strain BPK282A1)) (UniProt E9BSI1).
T1 sequence (whole entry): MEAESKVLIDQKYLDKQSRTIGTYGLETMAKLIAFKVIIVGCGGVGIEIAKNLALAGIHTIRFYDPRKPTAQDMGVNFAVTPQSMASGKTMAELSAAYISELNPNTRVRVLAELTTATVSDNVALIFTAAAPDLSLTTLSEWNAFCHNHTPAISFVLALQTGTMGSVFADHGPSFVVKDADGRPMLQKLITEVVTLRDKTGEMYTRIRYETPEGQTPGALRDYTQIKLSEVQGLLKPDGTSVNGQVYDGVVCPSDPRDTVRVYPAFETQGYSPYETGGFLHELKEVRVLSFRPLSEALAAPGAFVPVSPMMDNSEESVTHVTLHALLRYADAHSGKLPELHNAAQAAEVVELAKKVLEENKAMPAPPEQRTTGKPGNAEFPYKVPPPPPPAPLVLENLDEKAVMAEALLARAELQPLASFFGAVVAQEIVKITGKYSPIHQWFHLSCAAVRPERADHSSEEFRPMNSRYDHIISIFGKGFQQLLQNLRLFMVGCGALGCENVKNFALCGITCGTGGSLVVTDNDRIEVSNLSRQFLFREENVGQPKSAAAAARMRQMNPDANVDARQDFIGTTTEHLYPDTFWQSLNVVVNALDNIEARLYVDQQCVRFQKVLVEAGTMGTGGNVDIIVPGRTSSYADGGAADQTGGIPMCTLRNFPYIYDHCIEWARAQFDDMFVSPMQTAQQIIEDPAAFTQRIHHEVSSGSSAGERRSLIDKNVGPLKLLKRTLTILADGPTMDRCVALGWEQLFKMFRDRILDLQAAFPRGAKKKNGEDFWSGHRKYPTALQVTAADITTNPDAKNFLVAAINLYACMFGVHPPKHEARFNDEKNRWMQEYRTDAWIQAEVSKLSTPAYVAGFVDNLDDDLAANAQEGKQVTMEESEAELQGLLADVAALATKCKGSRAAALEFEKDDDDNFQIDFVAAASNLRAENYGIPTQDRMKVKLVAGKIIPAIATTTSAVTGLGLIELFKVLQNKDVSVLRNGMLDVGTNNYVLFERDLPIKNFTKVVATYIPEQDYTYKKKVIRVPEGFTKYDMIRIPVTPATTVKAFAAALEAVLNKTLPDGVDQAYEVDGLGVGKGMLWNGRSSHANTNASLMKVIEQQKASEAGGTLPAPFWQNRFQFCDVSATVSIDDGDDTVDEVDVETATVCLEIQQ
The assay can be described thus: Leishmania donovani Ubiquitin Activating Enzyme (LdE1). The class given is functional. The settings on record: 30 µM.

In assay [3] the target is AMP-activated protein kinase, AMPK (Homo sapiens) (UniProt P54646+O43741+P54619+Q9UGJ0+Q9Y478+Q13131+Q9UGI9). The assay can be described thus: AMP-dependent Kinase enzyme assay. An in vitro enzyme assay that detects ADP turnover that is directly proportional to AMPK activity. This uses naive AMPK that is activated during the assay with MK-8722. The class given is functional. To be noted: 30 µM.

The target of assay [4] is Sialic acid-binding Ig-like lectin 9 (Homo sapiens) (UniProt Q9Y336). The assay can be described thus: Hs-Siglec9 ALPHAscreen SOP 20170721. The settings on record: 10 µM.
Chain of Sialic acid-binding Ig-like lectin 9 (Homo sapiens) (Q9Y336 whole entry): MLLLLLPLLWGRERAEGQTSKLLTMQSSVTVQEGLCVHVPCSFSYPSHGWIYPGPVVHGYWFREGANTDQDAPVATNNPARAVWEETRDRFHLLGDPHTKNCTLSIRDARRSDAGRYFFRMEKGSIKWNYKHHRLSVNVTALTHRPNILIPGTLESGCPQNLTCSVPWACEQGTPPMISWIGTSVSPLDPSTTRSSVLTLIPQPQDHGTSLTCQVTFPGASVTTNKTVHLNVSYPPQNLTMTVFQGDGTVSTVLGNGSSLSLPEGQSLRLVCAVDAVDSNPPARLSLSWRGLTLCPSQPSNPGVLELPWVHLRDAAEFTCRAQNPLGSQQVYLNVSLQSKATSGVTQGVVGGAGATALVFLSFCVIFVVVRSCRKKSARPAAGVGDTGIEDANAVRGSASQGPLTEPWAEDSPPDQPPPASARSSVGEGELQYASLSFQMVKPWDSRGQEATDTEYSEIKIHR
Another assay has as its system Trypanosoma cruzi. The assay can be described thus: Trypanosoma cruzi phosphomannomutase and mannose-1-phosphate guanylyltransferase assay. The settings on record: 10 µM. The format is functional.
In assay [5] the target is T2, Arginase-2, mitochondrial (Homo sapiens) (UniProt P78540).
T2 sequence (whole entry): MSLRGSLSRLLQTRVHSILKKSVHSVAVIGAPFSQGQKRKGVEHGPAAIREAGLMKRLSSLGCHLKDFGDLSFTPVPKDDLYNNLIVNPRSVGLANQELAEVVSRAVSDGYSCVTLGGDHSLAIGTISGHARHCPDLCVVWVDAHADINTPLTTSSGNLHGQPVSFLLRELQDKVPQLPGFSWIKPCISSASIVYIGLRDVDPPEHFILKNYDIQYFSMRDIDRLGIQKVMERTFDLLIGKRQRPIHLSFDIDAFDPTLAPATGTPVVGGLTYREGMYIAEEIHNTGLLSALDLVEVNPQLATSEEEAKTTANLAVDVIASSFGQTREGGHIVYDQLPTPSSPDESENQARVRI
In words: in vitro enzyme assay to detect the production of urea directly proportional to the activity of Arginase II. Further: in the data most compounds retested in dose-response had high values. The format is functional. To be noted: 33.3 µM.

In assay [6] the target is T3, Proteasome subunit beta (Trypanosoma cruzi) (UniProt O96673).
T3 sequence (whole entry): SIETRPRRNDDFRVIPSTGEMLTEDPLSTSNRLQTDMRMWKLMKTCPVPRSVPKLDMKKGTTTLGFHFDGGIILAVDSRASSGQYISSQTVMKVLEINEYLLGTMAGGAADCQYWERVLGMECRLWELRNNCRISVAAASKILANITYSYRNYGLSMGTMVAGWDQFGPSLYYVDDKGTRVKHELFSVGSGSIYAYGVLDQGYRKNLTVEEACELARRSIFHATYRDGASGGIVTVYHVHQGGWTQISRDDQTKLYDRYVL
In words: Trypanosoma cruzi proteasome chymotrypsin-like activity (TcProtChymo) assay. Further: in the data most compounds retested in dose-response had high values. The format is functional. The settings on record: 9.37 µM.

Another assay is filed under the species Homo sapiens. The assay can be described thus: To identify inhibition of the IFN signalling (Jak-Stat) pathway via expression of an eGFP reporter gene under the control of an IFN-stimulated response element (ISRE) containing MxA promoter. The format is functional. To be noted: 30 µM. In general terms: Reporter assays use an easily measured gene product as a stand-in for the process of interest.

Assay [7] has as its target T4, Tyrosyl-tRNA synthetase, putative (Trypanosoma cruzi (strain CL Brener)) (UniProt Q4DSP6).
T4 sequence (whole entry): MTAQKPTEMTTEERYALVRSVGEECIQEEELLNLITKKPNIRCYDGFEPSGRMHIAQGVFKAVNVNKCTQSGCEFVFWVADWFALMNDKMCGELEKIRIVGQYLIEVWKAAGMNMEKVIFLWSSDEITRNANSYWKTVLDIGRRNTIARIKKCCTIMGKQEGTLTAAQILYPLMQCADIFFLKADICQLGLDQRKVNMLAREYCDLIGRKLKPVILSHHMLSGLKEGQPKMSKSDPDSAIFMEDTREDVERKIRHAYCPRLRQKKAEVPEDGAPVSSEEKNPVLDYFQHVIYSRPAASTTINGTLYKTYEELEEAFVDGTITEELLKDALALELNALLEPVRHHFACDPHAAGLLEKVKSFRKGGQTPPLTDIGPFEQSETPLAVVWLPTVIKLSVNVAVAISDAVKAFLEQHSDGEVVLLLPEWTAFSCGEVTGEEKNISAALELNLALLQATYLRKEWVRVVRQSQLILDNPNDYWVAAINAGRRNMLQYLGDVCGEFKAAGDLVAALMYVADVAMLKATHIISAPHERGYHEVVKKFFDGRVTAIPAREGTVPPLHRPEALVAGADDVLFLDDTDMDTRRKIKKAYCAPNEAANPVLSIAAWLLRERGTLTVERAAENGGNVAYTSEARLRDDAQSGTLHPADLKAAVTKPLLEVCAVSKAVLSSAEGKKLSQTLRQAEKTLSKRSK
In words: Trypanosoma cruzi tyrosyl tRNA synthetase (TcYRS) _High Tyrosine SOP. Further: in the data most compounds retested in dose-response had high values. The format is functional. The settings on record: 30 µM.

Assay [8] concerns the target T4, Tyrosyl-tRNA synthetase, putative (Trypanosoma cruzi (strain CL Brener)). The assay can be described thus: Trypanosoma cruzi tyrosyl tRNA synthetase (TcYRS) SOP. The format is functional. To be noted: 30 µM.
Assay [9] concerns the target Chromo domain-containing protein 1 (Saccharomyces cerevisiae (strain ATCC 204508 / S288c) (Baker's yeast)) (UniProt P32657). The assay can be described thus: ScCHD-1 Enzyme Inhibition Assay. Further: in the data most compounds retested in dose-response had high values. The class given is functional. To be noted: 30 µM.

For some of these results: Entries with a potency or affinity are not part of this list.

Chain of Protein translocase subunit SecA (Escherichia coli (strain K12)) (P10408 whole entry): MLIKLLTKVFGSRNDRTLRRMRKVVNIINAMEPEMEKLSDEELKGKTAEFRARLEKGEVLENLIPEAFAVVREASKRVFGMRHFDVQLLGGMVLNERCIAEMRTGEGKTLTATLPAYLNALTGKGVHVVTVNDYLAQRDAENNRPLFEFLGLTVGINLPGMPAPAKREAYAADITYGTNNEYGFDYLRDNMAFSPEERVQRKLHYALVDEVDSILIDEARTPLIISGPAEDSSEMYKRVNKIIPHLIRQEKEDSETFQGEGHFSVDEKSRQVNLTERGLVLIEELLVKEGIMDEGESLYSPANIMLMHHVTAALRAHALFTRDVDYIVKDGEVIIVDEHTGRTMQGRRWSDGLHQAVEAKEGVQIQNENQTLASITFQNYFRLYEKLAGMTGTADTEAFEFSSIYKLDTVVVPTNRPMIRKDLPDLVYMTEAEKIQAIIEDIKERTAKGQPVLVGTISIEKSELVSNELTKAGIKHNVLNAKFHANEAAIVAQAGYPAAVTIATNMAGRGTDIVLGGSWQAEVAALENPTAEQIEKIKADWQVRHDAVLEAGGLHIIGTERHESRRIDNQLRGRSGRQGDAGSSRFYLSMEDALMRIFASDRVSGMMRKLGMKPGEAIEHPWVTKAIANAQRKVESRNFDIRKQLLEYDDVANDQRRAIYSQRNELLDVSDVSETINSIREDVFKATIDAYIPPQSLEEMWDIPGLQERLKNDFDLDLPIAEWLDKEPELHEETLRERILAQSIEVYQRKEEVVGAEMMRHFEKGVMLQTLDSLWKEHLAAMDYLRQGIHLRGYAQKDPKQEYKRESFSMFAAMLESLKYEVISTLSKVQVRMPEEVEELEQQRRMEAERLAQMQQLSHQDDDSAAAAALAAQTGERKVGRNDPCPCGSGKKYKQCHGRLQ
Chain of Chromo domain-containing protein 1 (Saccharomyces cerevisiae (strain ATCC 204508 / S288c) (Baker's yeast)) (P32657 whole entry, the tested form may be a part): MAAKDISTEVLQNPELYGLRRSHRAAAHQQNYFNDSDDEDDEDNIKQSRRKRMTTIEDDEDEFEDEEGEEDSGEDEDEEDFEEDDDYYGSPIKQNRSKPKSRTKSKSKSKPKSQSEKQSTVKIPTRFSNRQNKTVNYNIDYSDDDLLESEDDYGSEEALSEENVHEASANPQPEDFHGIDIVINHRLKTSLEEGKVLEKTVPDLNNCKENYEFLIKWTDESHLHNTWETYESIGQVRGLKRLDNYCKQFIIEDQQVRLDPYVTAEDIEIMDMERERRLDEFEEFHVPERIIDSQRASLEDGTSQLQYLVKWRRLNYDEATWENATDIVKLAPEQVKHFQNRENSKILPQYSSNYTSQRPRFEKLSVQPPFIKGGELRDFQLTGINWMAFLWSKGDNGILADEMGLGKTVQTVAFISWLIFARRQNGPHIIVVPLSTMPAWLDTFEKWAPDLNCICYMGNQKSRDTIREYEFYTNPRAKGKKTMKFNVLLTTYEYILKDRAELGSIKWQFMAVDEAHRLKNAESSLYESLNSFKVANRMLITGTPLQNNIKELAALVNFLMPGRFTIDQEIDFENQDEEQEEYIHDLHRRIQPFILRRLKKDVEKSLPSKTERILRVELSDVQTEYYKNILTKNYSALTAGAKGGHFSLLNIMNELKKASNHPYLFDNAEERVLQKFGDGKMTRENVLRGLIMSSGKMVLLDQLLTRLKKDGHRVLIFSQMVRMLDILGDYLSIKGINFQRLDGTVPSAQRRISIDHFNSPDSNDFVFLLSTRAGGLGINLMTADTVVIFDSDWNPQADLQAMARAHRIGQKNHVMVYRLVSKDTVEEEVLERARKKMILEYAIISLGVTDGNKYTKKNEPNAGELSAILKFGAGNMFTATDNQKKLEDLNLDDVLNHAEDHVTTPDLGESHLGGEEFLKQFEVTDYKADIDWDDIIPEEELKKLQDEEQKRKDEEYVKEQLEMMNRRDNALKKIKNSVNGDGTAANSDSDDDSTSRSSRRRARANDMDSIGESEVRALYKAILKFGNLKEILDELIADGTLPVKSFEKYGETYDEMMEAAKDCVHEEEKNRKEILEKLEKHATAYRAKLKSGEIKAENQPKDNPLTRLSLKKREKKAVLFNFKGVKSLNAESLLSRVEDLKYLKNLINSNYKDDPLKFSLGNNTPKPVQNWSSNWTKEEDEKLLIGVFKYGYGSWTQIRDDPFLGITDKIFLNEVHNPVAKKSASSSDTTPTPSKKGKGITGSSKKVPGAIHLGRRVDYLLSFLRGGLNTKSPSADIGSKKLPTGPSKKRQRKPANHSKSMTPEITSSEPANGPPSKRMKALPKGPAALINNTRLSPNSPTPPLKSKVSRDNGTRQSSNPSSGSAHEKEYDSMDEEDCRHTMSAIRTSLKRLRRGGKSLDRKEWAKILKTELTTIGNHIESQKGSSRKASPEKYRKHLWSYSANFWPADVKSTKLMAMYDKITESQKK

Consider `Cc1nc(C(=O)N2CCC(Nc3cccnn3)CC2)cs1`, for which the Percent Effect is -9.75% in assay [1]; 7.79% in assay [2]; -12.2% in assay [3]; -10.3% in assay [4]; 9.11% in the assay on Trypanosoma cruzi; -5.68% in [5]. Further, the Percent Effect is 12.7% in assay [6]; -1.06% in the assay filed under Homo sapiens; 1.91% in assay [7]; 18.8% in [8]; -20.4% in assay [9].

Take `CCCC1(CO)CCCN(c2ncccc2F)C1` (stereo unspecified): the Percent Effect in assay [1] is -0.789%; in assay [2], 5.41%; in assay [3] it was -4.77%; in assay [4], 3.77%; in the assay on Trypanosoma cruzi, -1.16%; in assay [5] it was -2.38%. Further, the Percent Effect was 14.8% in [6]; 10.4% in the assay listed under Homo sapiens; 5.82% in [7]; 12.2% in assay [8]; -3.22% in assay [9].

On to `COc1ccc(C2C3=C(COC3=O)Nc3[nH]nc(C)c32)cc1OC` (stereo unspecified), for which the Percent Effect in assay [1] was 2.08%; in assay [2], 6.67%; in [3], 9.48%; in [4] it was -1.62%; in the assay on Trypanosoma cruzi it was -6.68%; in [5], -10.7%. The Percent Effect in assay [6] was 12.8%; in the assay filed under Homo sapiens, 8.17%; in assay [7] it was 5.29%; in assay [8], 10.3%; in assay [9], -11%.

In the case of `CNC(=O)c1ccc(CN2CCC(N(C)Cc3noc(C)n3)C2)cc1` (stereo unspecified), the Percent Effect was -2.92% in assay [1]; 18.2% in assay [2]; -3.53% in assay [3]; -3.54% in [4]; -2.25% in the assay on Trypanosoma cruzi; 4.42% in assay [5]. Further, the Percent Effect in assay [6] was 15.9%; in the assay listed under Homo sapiens, 22.1%; in assay [7] it was -1.91%; in assay [8], 14.1%; in [9], -19.2%.

`Cc1cnn(CC2CCCN2CCCc2nc3ccccc3o2)c1` (stereo unspecified): the Percent Effect in assay [1] was -6.63%; in [2], 13.5%; in assay [3] it was -13.1%; in assay [4], 10.9%; with Trypanosoma cruzi it was 4.18%; in assay [5] it was -4.99%. The Percent Effect was 6.82% in assay [6]; 4.32% in the assay listed under Homo sapiens; 6.93% in [7]; 18.3% in [8]; -7.36% in [9].

Turning to `CCn1cc(NC(=O)NC2CCCc3c2cnn3CCO)cn1` (stereo unspecified), the Percent Effect in [1] is -1.35%; in assay [2], 5.33%; in [3], -2.07%; in assay [4] it was 4.11%; in the assay on Trypanosoma cruzi, -1.07%; in assay [5], 1.56%. Moreover, the Percent Effect in assay [6] is 9.77%; in the assay listed under Homo sapiens it was 4.28%; in [7], 4.92%; in assay [8] it was 11.1%; in assay [9], -14.2%.

Turning to `O=C(Nc1ncn(CC(=O)N2CCCCCC2)n1)C1CCCO1` (stereo unspecified), the Percent Effect is -2.31% in assay [1]; 7.89% in assay [2]; 0.569% in assay [3]; 1.68% in assay [4]; -6.39% with Trypanosoma cruzi; 4.6% in [5]. Also, the Percent Effect in assay [6] is 1%; in the assay filed under Homo sapiens, 17.6%; in assay [7], 2.45%; in [8], 9.76%; in assay [9], -1.04%.

On to `Cc1cc(C)n(CC2CCCN2C(=O)c2cnn(C)c2C2CC2)n1` (stereo unspecified), for which the Percent Effect in [1] is -0.918%; in [2], 2.7%; in assay [3] it was 11.2%; in assay [4], 10.3%; with Trypanosoma cruzi it was 0.65%; in assay [5], -0.554%. The Percent Effect in [6] worked out at 0.718%; in the assay listed under Homo sapiens, 9.84%; in [7], 2.97%; in [8], 1.22%; in [9] it was 10.5%.

As for `CC(=O)c1cccc(OCCCC(=O)N(C)CCc2ccncc2)c1`, the Percent Effect is -2.19% in assay [1]; 8.11% in [2]; -3.93% in assay [3]; 2.37% in [4]; 3.67% with Trypanosoma cruzi; -1.91% in assay [5]. For the same molecule, the Percent Effect in assay [6] is 16.4%; in the assay listed under Homo sapiens it was 16.1%; in [7], 8.99%; in assay [8], 17.1%; in [9] it was -2.34%.

As for `COc1cccc(N2CCN(CC(O)c3cc(C)sc3C)CC2)c1` (stereo unspecified), the Percent Effect in assay [1] was -4.6%; in assay [2] it was 20.3%; in [3] it was 6.95%; in assay [4], -1.22%; in the assay with Trypanosoma cruzi it was 2.77%; in [5] it was -2.55%. Moreover, the Percent Effect was 5.62% in [6]; 19.5% in the assay listed under Homo sapiens; 15.1% in [7]; 22.1% in [8]; -16.3% in assay [9].

In the case of `Cc1cc2c(=O)n3c(nc2s1)CCN(C(=O)c1cnn(C)c1C)CC3`, the Percent Effect in assay [1] is -6.2%; in [2], -17.6%; in assay [3], 6.62%; in assay [4], 5.04%; in the assay with Trypanosoma cruzi, 1.98%; in assay [5], -6.26%. Moreover, the Percent Effect is 9.83% in assay [6]; 13% in the assay filed under Homo sapiens; 5.38% in assay [7]; 11.7% in assay [8]; -18.8% in [9].

The values are drawn from ChEMBL document CHEMBL3988442, “University of Dundee, Small-Polar-MMV Screening Library” (2021).
